From PubChem BioAssay
Shown are actives, neighbours in structure and some others; about 4.9% of the full set was active somewhere.
SKKanGAS inh – S. pyogenes SKKanGAS growth inhibitors in kanamycin, primary screen, streptokinase expression inhibitor project, SKKanGAS strain, BacTiter-Glo luminescence; 6 h; inhibition, % at 7.5 µM; actives 1.3% (n = 300,000); AID 1662, 2009;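 active = mean replicate score, as percent of positive control median, at least 50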;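 also: strain carries kanamycin resistance gene driven by streptokinase promoter and grows in 40 µg/ml kanamycin; loss of luminescence reflects streptokinase promoter inhibition or plain growth inhibition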
NLRP3 yeast inh – NALP3 inflammasome inhibitors in reconstituted yeast, primary screen, luminescence, uHTS. actives 0.39% (n = 330,000). inhibition, % at 10 µM. Yeast reconstituted NLRP3/ASC/caspase-1, beta-gal luminescence, 24 h. AID 2825, 2010;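 active = inhibition of 50% or more; inactive = inhibition below 50%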
NALP1 inh – NALP1 inflammasome inhibitors in reconstituted yeast, colorimetric, S. cerevisiae, triplicate retest; S. cerevisiae NALP1/ASC/caspase-1 growth, X-gal OD620, 72 h; inhibition, % at 10 µM; actives 0.61% (n = 280,000); in the data active = inhibition mostly above about 24%, no sharp cut-off; inactive = mostly below about 32%
tim10-1 inh – growth inhibitors of tim10-1 mutant yeast, primary screen, luminescence, uHTS; S. cerevisiae tim10-1 ts strain growth, BacTiter-Glo, 24 h; actives 2.2% (n = 330,000); inhibition, % at 20 µM; AID 463190, 2010;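 active = inhibition of at least 40%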;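 also: mutant grown at 25 °C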
tim23-1 inh – growth inhibitors of tim23-1 mutant yeast, primary screen, luminescence, uHTS. AID 463212, 2010. inhibition, % at 20 µM. actives 1.3% (n = 330,000). S. cerevisiae tim23-1 growth, BacTiter-Glo luminescence, 24 h;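 active = growth inhibition of the mutant yeast at or above 50%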;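 also: temperature-sensitive mutant grown at 25 °C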
TIM10 inh – growth inhibitors of isogenic TIM10 control yeast, primary screen, counter-screen for tim10-1 yeast inhibitor project, luminescence, uHTS. S. cerevisiae TIM10 strain growth, BacTiter-Glo luminescence, 24 h. inhibition, % at 10 µM. actives 1.4% (n = 330,000);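 active = inhibition of 40% or more at the single tested concentration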;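 also: wild-type TIM10 isogenic control strain grown at permissive 25 °C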
Hits are given with their value; – = inactive; · = no result given.

SMILES | SKKanGAS inh | NLRP3 yeast inh | NALP1 inh | tim10-1 inh | tim23-1 inh | TIM10 inh
CCOCc1c(C(=O)Nc2cc(OCC)c(N3CCOCC3)cc2OCC)oc2ccccc12 | – | – | 36 | – | – | –
O=C(N/N=C/c1ccccc1O)c1cc(=O)[nH]c2ccccc12 | – | – | – | – | – | –
COc1ccc(OC)c(-c2cc(C3CCN(c4ncccc4[N+](=O)[O-])CC3)[nH]n2)c1 | 57 | – | – | – | – | –
O=C(Nc1ccc(S(=O)(=O)N2CCCCC2)cc1)c1ccccc1F | – | – | – | – | – | –
CCOc1ccc2nc(NC(=O)CN3CCC(n4nnc5cc(C(F)(F)F)ccc54)CC3)sc2c1 | 52 | – | – | – | – | –
COc1ccc(OC)c(NC(=O)Cn2cc(C#N)c3cc(Br)ccc32)c1 | – | – | – | – | – | –
Cc1cnc(NC(=O)c2ccc3ncsc3c2)s1 | · | – | · | – | – | –
CCCc1ccc(C(C)NC(=S)NCc2ccc(F)cc2)cc1 (stereo unspecified) | – | – | – | – | – | –
c1ccc(C2Nc3cccc4cccc(c34)N2)cc1 | – | – | – | – | – | –
O=C(N[C@H]1C/C=C\C[C@H](CC(=O)N(CCO)Cc2ccccc2)C(=O)N[C@H](Cc2c[nH]c3ccccc23)COC1=O)OCC1c2ccccc2-c2ccccc21 | · | – | · | – | – | –
COC(=O)c1sc(NC(=O)c2cc3c(s2)CCCC3)nc1C | – | – | 33 | – | – | –
O=C(N/N=C/c1c[nH]c2ccccc12)c1cc(-c2ccc(-c3ccccc3)cc2)n[nH]1 | 92.3 | – | – | – | – | –
C/C(=C/CCC(C)[C@H]1CC[C@@]2(C)C3=C(CC[C@]12C)[C@@]1(C)CCC(=O)C(C)(C)[C@@H]1CC3)C(=O)O (stereo partly specified) | 105 | · | – | · | · | ·
COc1ccc(-c2sc3ccccc3c2C#CC2(O)CCCCC2)cc1 | 101 | · | – | · | · | ·
Cc1cccc(/C=C2\Sc3ccc(C(=O)N4CCC(C)CC4)cc3N(C)C2=O)c1 | 76.1 | – | – | – | – | –
Oc1ccc(/C=N/Nc2ccc3ccccc3c2)c(O)c1 | 52 | – | – | – | – | –
O=S(=O)(CC(CN1CCCCC1)N1CCCCC1)c1ccc2ccccc2c1 (stereo unspecified) | – | · | 54.9 | · | · | ·
FC(F)(F)c1cnc2c(-c3ccccc3)n[nH]c2c1 | – | – | – | – | – | –
O=C(N/N=C/c1cc2c3c(c1O)CCCN3CCC2)c1ccccc1O | 55.2 | · | – | · | · | ·
Nc1ccc(N=Nc2ccc(N)cc2)cc1 | – | – | – | – | – | –
CCCOc1ccc(Cc2c(Cl)nc(SC)nc2OC)cc1 | 53 | – | – | – | – | –
CO[C@H]1C=CO[C@@]2(C)Oc3c(C)c(O)c4c(O)c(c5c(nc6cc(C)ccn65)c4c3C2=O)NC(=O)C(C)=CC=C[C@H](C)[C@H](O)[C@@H](C)[C@@H](O)[C@@H](C)[C@H](OC(C)=O)[C@@H]1C | 104.7 | – | – | – | – | –
C(=N\Nc1nc(-c2ccccn2)nc2ccccc12)/c1ccccc1 | 98.0 | – | – | – | – | –
COc1cc(/C=N/NC(=O)c2cc(-c3c(C)nn(-c4ccccc4)c3C)n[nH]2)ccc1O | 87 | – | – | – | – | –
COC(=O)CCC(=O)Nc1ccc(Cl)c(Cl)c1 | – | – | – | – | – | –
SMILES | SKKanGAS inh | NLRP3 yeast inh | NALP1 inh | tim10-1 inh | tim23-1 inh | TIM10 inh
O=C(NCc1ccc(F)cc1)C(=O)Nc1nc(C23CC4CC(CC(C4)C2)C3)cs1 | 109 | – | – | – | – | –
CN=C(Nc1cccnc1)c1ccccc1 | – | – | – | – | – | –
Cc1ccc2c(CN3CCCCC3)cc(=O)oc2c1 | – | – | – | – | – | –
CCCCCCCC[n+]1cccc(C(=O)N(CC)CC)c1 | – | – | – | – | – | –
CCN1C(=O)c2ccc(C(=O)NCc3ccco3)cc2C1=O | – | – | 30.8 | – | – | –
Cc1nc2ccccc2c(=O)n1/N=C/c1ccc2ccccc2c1O | 55 | – | – | – | – | –
COc1ccccc1C(=O)COC(=O)Cc1c[nH]c2ccccc12 | – | – | · | – | – | –
Cc1c(NC(=O)Nc2cc(F)c(F)cc2Cl)c(=O)n(-c2ccccc2)n1C | – | – | · | – | – | –
Cc1ccc(NC(=O)CN(C)C(=O)COc2cccc3ccc(C)nc23)cc1 | · | – | · | – | – | –
Brc1cc(-c2ccccc2)nc(-c2ccccc2)n1 | 51.1 | – | · | – | – | –
CCC1C(=NO)C(CC)C(c2ccccc2)NC1c1ccccc1 (stereo unspecified) | 58 | – | – | – | – | –
Cc1cccc(-c2oc3ccccc3c2-c2ccc3c(c2)OCO3)c1 | 52 | · | – | · | · | ·
CCCC(O)(c1ccc(OC)cc1)C(CN1CCOCC1)c1ccc(Cl)cc1 (stereo unspecified) | – | – | – | – | – | –
COc1ccc(-n2cc(CN(C)CCO)c(-c3cccc(F)c3)n2)cc1 | – | – | 24 | – | – | –
CC1CC(C)CN(CCCNC(=O)CCC(=O)N2CC(C)Oc3ccccc32)C1 (stereo unspecified) | – | – | – | – | – | –
CC1(c2ccccc2)CC(C)(C)N2C(=O)/C(=C3\SC(=S)NC3=O)c3cccc1c32 (stereo unspecified) | 114 | · | – | · | · | ·
Cc1cccc(N2CCN(C(=O)C3CCN(S(=O)(=O)c4cccc5cccnc45)CC3)CC2C)c1 (stereo unspecified) | – | – | – | – | – | –
O=C(N/N=C/c1cc(Cl)ccc1O)c1ccc(Br)cc1 | · | · | 45.7 | · | · | ·
COc1ccc(N=Nc2c(C)[nH][nH]c2=O)cc1 | – | – | – | – | – | –
Nc1ccc(C(=O)N/N=C/c2cn(Cc3ccccc3)c3ccccc23)cc1 | – | – | – | – | – | –
CC1CCc2c(sc3nc(C4CC4)nc(N4CCN(C(=O)c5ccco5)CC4)c23)C1 (stereo unspecified) | 57.7 | – | · | – | – | –
COC(=O)/C(=C/c1cccnc1)NC(=O)c1ccccc1 | – | – | – | – | – | –
CC(=O)Nc1nnc(S(=O)(=O)N2CCN(c3ccc([N+](=O)[O-])cc3Cl)CC2)s1 | 54.7 | – | – | – | – | –
O=C(CCN1CCCCC1)c1ccccc1 | – | – | – | – | – | –
CCc1nnc(NS(=O)(=O)c2ccc(NC(=O)c3cc(Cl)ccc3Cl)cc2)s1 | – | – | 38.8 | – | – | –
COc1ccc(/C=C/c2ccc3cccc(O)c3n2)c(OC)c1OC | 105.3 | – | – | – | – | –
